In the OligoGym collection:
Further: reference of the scale not given here.

What follows are sequences tested against BEST2 (assay: pooled miR-30 sensor sort-seq; sequence = guide strand). Settings: shRNA.
Sequence TTAAGGGCGCTGTTGTCGCGGA has a sensor-assay potency score (higher = more potent) of -1.06. AACTTCTTGCGCTCCTCGCGGG was tested, and the sensor-assay potency score (higher = more potent) was -0.5. In the case of TAGTGAAAGAGCATTCCACATT, the sensor-assay potency score (higher = more potent) was -0.946.

The sequences below were run against BIRC8 in the same assay as above. Settings: shRNA.
With TAGATCTGCAACAAGAACCTCA the sensor-assay potency score (higher = more potent) was 0.199. With TTTACAAAGCTTCTCCTCTTGC the sensor-assay potency score (higher = more potent) was -0.189. TTCTTTTAGTTAGTGATGGTGT showed a sensor-assay potency score (higher = more potent) of 0.0164. TTGAAATCAATAACCGCGCTGC showed a sensor-assay potency score (higher = more potent) of 1.02. TTGCTTGAAATCAATAACCGCG was tested, and the sensor-assay potency score (higher = more potent) was 0.0701. For TGCAACAAGAACCTCAAGCGTT, the sensor-assay potency score (higher = more potent) was -0.815. With TCTTCTAGCAGATATTTGCAAC the sensor-assay potency score (higher = more potent) was -1.19. Work on TTTCTGTAGTGTCTTTCTGAGC yielded a sensor-assay potency score (higher = more potent) of -1.49. With TTTCTTGGTAGTTTGTACCAGA the sensor-assay potency score (higher = more potent) was -0.312. Sequence TTGTTAACGGAGTACATCCATG has a sensor-assay potency score (higher = more potent) of -1.22. For TAGTTTGTACCAGAGCTCCCTC, the sensor-assay potency score (higher = more potent) was -0.717. TCGTATAGCTTCTTGTAGCATA showed a sensor-assay potency score (higher = more potent) of -0.43.

What follows are sequences tested against BMPR1B in the same assay as above. Settings: shRNA.
In the case of TAGGTCTTTATTACATTCGTTC, the sensor-assay potency score (higher = more potent) was -0.881. For TCATCCTCTTCTATCATCGTGA, the sensor-assay potency score (higher = more potent) was 0.152. TCTGTCTCTCTGAACCAGCTGG showed a sensor-assay potency score (higher = more potent) of -0.359. For TATTGTTGACTGAGTCTTCTGG, the sensor-assay potency score (higher = more potent) was 0.00108. For TTGATGCACACAATCTCCCTCA, the sensor-assay potency score (higher = more potent) was -0.279. TTGAGTACTAAAGATTTCTGTG gave a sensor-assay potency score (higher = more potent) of 0.176. TCGTGAAACAATATCCGTCTGT showed a sensor-assay potency score (higher = more potent) of -0.0353. For TTGTTGACTGAGTCTTCTGGAC, the sensor-assay potency score (higher = more potent) was -0.721. For TTACATTCGTTCCTTTCTGTGC, the sensor-assay potency score (higher = more potent) was -0.864. Sequence TTTCACCATCTGAATCTGCTTA has a sensor-assay potency score (higher = more potent) of -0.0649. TTCACCATCTGAATCTGCTTAG gave a sensor-assay potency score (higher = more potent) of -0.315. For TTGATCTTCTTTGATGAGGAAT, the sensor-assay potency score (higher = more potent) was -1.13. TATTCTTCCACTATACCTCCTG gave a sensor-assay potency score (higher = more potent) of 0.554. For TTTTACTTTTCAGATCTCGATG, the sensor-assay potency score (higher = more potent) was -0.74. In the case of TAGGTCATGATAAGGAAGCTGG, the sensor-assay potency score (higher = more potent) was -0.2. TCTGTGATTAGGTACAACTGGG gave a sensor-assay potency score (higher = more potent) of 0.0109. TATTACATTCGTTCCTTTCTGT was tested, and the sensor-assay potency score (higher = more potent) was 0.878. ATTTCTGTCTCTCTGAACCAGC was tested, and the sensor-assay potency score (higher = more potent) was -0.623. For TTCTGTTCAAGCTCTCGTCCAA, the sensor-assay potency score (higher = more potent) was -0.142. With TCATCGTGAAACAATATCCGTC the sensor-assay potency score (higher = more potent) was -0.268. TGATATATTTCTGTCTCTCTGA was tested, and the sensor-assay potency score (higher = more potent) was 0.214.

Each sequence was assayed against BOLA1 in the same assay as above. Settings: shRNA.
TTGCGAAGCTCTAGCACCTCGG showed a sensor-assay potency score (higher = more potent) of -0.666. TGCGAAGCTCTAGCACCTCGGG gave a sensor-assay potency score (higher = more potent) of -1.19. TGATTCTTCTCTTTTCTCGGGT gave a sensor-assay potency score (higher = more potent) of 0.0423. TGAGAGTTCTCTCTCCACTGGG gave a sensor-assay potency score (higher = more potent) of -0.015.
